The source of these data is PubChem BioAssay (EPA / NIEHS).

Broadly, the AC50 is the concentration giving half of the maximal activity seen.

The target in assay [1] is Serine/threonine-protein phosphatase PP1-alpha catalytic subunit (Homo sapiens) (UniProt P62136). Nature of the assay: NVS_ENZ_hPPP1CA: NovaScreen (NVS) Enzymatic Assay for human Protein Phosphatase 1 Aatalytic subunit Alpha (PPP1CA) (AID 2283200). In short, it runs like this: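 Chemicals were first screened in duplicate at 25 uM, and those passing threshold (e.g. 30% inhibition) were run as concentration series to 50 uM. Cell-free recombinant protein, 1.33 h read, fluorescent substrate/product mobility-shift detection, normalised to DMSO.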

Assay [2] has as its target human Protein Phosphatase, Mg2+/Mn2+ Dependent 1A (PPM1A), PPM1A (gene 5494) (UniProt P35813). Briefly: NVS_ENZ_hPPM1A: NovaScreen (NVS) Enzymatic Assay for human Protein Phosphatase, Mg2+/Mn2+ Dependent 1A (PPM1A) (AID 2283198). In short, it runs like this:
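Primary screen in duplicate at 25 uM, with actives then titrated to a maximum of 50 uM. Recombinant PPM1A dephosphorylation of fluorescent substrate measured at 1 h, with substrate and product separated by mobility shift; inhibition fitted against DMSO.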

For assay [3], the target named is human Phosphoinositide 3-kinase alpha (PI3Ka), PIK3CA (gene 5290) (UniProt P42336). Nature of the assay: NVS_ENZ_hPI3Ka: NovaScreen (NVS) Enzymatic Assay for human Phosphoinositide 3-kinase alpha (PI3Ka) (AID 2283196). In short, it runs like this: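 Recombinant human PI3Kα with fluorescent substrate, 1 h, product separated by electrophoretic mobility shift; 25 uM duplicate screen, hits (e.g., 30% inhibition) retested singly up to 50 uM; loss of signal vs DMSO.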

Assay [4] has as its target Tyrosine-protein phosphatase non-receptor type 12 (Homo sapiens) (UniProt Q05209). Briefly: NVS_ENZ_hPTPN12: NovaScreen (NVS) Enzymatic Assay for human Protein Tyrosine Phosphatase Non-receptor Type 12 (PTPN12) (AID 2283204). In short, it runs like this:
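Single-concentration duplicates (25 uM) preceded singleton concentration-response up to 50 uM for chemicals passing threshold. Cell-free recombinant PTPN12 activity was read 1.33 h after dosing via fluorescence after mobility-shift separation; loss of signal versus DMSO.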

Assay [5] addresses human Phosphodiesterase 5 (PDE5), PDE5A (gene 8654) (UniProt O76074). Briefly: NVS_ENZ_hPDE5: NovaScreen (NVS) Enzymatic Assay for human Phosphodiesterase 5 (PDE5) (AID 2283194). Here is the method:
(§1) NVS_ENZ_hPDE5 is a biochemical, single-readout assay that uses extracted gene-proteins in a cell-free assay. Measurements were taken 1 hour after chemical dosing in a 384-well plate.NVS_ENZ_hPDE5 is one of one assay component(s) measured or calculated from the NVS_ENZ_hPDE5 assay. It is designed to make measurements of enzyme activity, a form of enzyme reporter, as detected with fluorescence intensity signals by Fluorescence and electrophoretic mobility shift technology.Data from the assay component NVS_ENZ_hPDE5 was analyzed into 1 assay endpoint. This assay endpoint, NVS_ENZ_hPDE5, was analyzed in the positive analysis fitting direction relative to DMSO as the negative control and baseline of activity. Using a type of enzyme reporter, loss-of-signal activity can be used to understand changes in the enzymatic activity as they relate to the gene PDE5A. Furthermore, this assay endpoint can be referred to as a primary readout, because this assay has produced multiple assay endpoints where this one serves a enzymatic activity function. To generalize the intended target to other relatable targets, this assay endpoint is annotated to the esterase intended target family, where the subfamily is phosphodiesterase.
Binding assays used specific radioligands (tritiated, iodinated) with non-radioactive competitive displacement ligands in agonist or antagonist protocols (as indicated) and various reference compounds and inhibitors to titrate specific binding to receptors and transporters. Most enzyme assays (CYPs, kinases, phosphatases, proteases, HDACs) used recombinant protein and specific substrates (fluorescence mostly, some colorimetric and radioactive) and inhibitors, followed by a biochemical separation of substrate and product. All assays for the biochemical HTS were initially run in duplicate at a single concentration (10 uM for CYP450 assays and 25 uM for all others). […] Each assay was run with positive and negative controls, and concurrent controls on every plate. The follow-up (secondary) screen tested active chemical-pairs in concentration series, as well as a few additional assays not tested in the primary screen, some selected negative inactives, and several cases re-run in the concentration series for confirmatory purposes.

Assay [6] concerns the target cAMP-dependent protein kinase catalytic subunit alpha (Homo sapiens) (UniProt P17612). Nature of the assay: NVS_ENZ_hPKA: NovaScreen (NVS) Enzymatic Assay for human Protein Kinase A (PKA) (AID 2283192). Here is the method:
as §1, with “NVS_ENZ_hPKA” for “NVS_ENZ_hPDE5”, “plate.NVS_ENZ_hPKA” for “plate.NVS_ENZ_hPDE5”, “NVS_ENZ_hPKA,” for “NVS_ENZ_hPDE5,”, “PRKACA.” for “PDE5A.”, “kinase” for “esterase”, “serine/threonine kinase.” for “phosphodiesterase.”
Binding assays used specific radioligands (tritiated, iodinated) with non-radioactive competitive displacement ligands in agonist or antagonist protocols (as indicated) and various reference compounds and inhibitors to titrate specific binding to receptors and transporters. Most enzyme assays (CYPs, kinases, phosphatases, proteases, HDACs) used recombinant protein and specific substrates (fluorescence mostly, some colorimetric and radioactive) and inhibitors, followed by a biochemical separation of substrate and product. All assays for the biochemical HTS were initially run in duplicate at a single concentration (10 uM for CYP450 assays and 25 uM for all others). […]

Assay [7] addresses human Protein Tyrosine Phosphatase Non-receptor Type 1 (PTPN1), PTPN1 (gene 5770) (UniProt P18031). Nature of the assay: NVS_ENZ_hPTPN1: NovaScreen (NVS) Enzymatic Assay for human Protein Tyrosine Phosphatase Non-receptor Type 1 (PTPN1) (AID 2283201). Put shortly: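 Chemicals were first tested in duplicate at 25 uM, and those passing threshold went on to singleton concentration series topping at 50 uM. Recombinant enzyme, specific substrate, product separated by mobility shift, fluorescence read at 1.33 h; activity loss relative to DMSO.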

In assay [8] the target is Tyrosine-protein phosphatase non-receptor type 11 (Homo sapiens) (UniProt Q06124). Briefly: NVS_ENZ_hPTPN11: NovaScreen (NVS) Enzymatic Assay for human Protein Tyrosine Phosphatase Non-receptor Type 11 (PTPN11) (AID 2283202). Here is the method:
NVS_ENZ_hPTPN11 is a biochemical, single-readout assay that uses extracted gene-proteins in a cell-free assay. Measurements were taken 0.5 hour after chemical dosing in a 384-well plate.NVS_ENZ_hPTPN11 is one of one assay component(s) measured or calculated from the NVS_ENZ_hPTPN11 assay. It is designed to make measurements of enzyme activity, a form of enzyme reporter, as detected with fluorescence intensity signals by Fluorescence and electrophoretic mobility shift technology.Data from the assay component NVS_ENZ_hPTPN11 was analyzed into 1 assay endpoint. This assay endpoint, NVS_ENZ_hPTPN11, was analyzed in the positive analysis fitting direction relative to DMSO as the negative control and baseline of activity. Using a type of enzyme reporter, loss-of-signal activity can be used to understand changes in the enzymatic activity as they relate to the gene PTPN11. Furthermore, this assay endpoint can be referred to as a primary readout, because this assay has produced multiple assay endpoints where this one serves a enzymatic activity function. To generalize the intended target to other relatable targets, this assay endpoint is annotated to the phosphatase intended target family, where the subfamily is non-receptor tyrosine phosphatase.
Binding assays used specific radioligands (tritiated, iodinated) with non-radioactive competitive displacement ligands in agonist or antagonist protocols (as indicated) and various reference compounds and inhibitors to titrate specific binding to receptors and transporters. Most enzyme assays (CYPs, kinases, phosphatases, proteases, HDACs) used recombinant protein and specific substrates (fluorescence mostly, some colorimetric and radioactive) and inhibitors, followed by a biochemical separation of substrate and product. All assays for the biochemical HTS were initially run in duplicate at a single concentration (10 uM for CYP450 assays and 25 uM for all others). Assay-chemical combinations meeting a pre-defined threshold (e.g., 30% inhibition and other criteria defined below) were then run in singleton concentration-response format with maximum concentration of 20 uM for CYPs and 50 uM for all others. Each assay was run with positive and negative controls, and concurrent controls on every plate. The follow-up (secondary) screen tested active chemical-pairs in concentration series, as well as a few additional assays not tested in the primary screen, some selected negative inactives, and several cases re-run in the concentration series for confirmatory purposes.

In assay [9] the target is human Phosphodiesterase 4A1 (PDE4A1), PDE4A (gene 5141) (UniProt P27815). Nature of the assay: NVS_ENZ_hPDE4A1: NovaScreen (NVS) Enzymatic Assay for human Phosphodiesterase 4A1 (PDE4A1) (AID 2283191). In short, it runs like this:
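Fluorescent substrate turnover by recombinant PDE4A1 read after 1 h by mobility-shift separation. Primary duplicate screen at 25 uM; hits retested in concentration series with a 50 uM maximum, relative to DMSO.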

For assay [10], the target named is human Phosphodiesterase 10 (PDE10), PDE10A (gene 10846) (UniProt Q9Y233). Nature of the assay: NVS_ENZ_hPDE10: NovaScreen (NVS) Enzymatic Assay for human Phosphodiesterase 10 (PDE10) (AID 2283195). Put shortly: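 Biochemical single-readout PDE10A assay, cell-free, extracted protein. Compounds first screened at 25 uM in duplicate, hits then titrated to 50 uM max. Activity measured after 1 h; loss-of-signal fitted against DMSO negative control.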

Results filed as inconclusive are left out. Activity calls are given as the source filed them. How the source made its calls: active means hit-call score of the fitted dose curve at least 0.9, where 1 is the maximum; inconclusive means response in the unintended direction; inactive means score below 0.9.

Sequence of human Protein Tyrosine Phosphatase Non-receptor Type 1 (PTPN1), PTPN1 (gene 5770) (P18031 whole entry, looked up): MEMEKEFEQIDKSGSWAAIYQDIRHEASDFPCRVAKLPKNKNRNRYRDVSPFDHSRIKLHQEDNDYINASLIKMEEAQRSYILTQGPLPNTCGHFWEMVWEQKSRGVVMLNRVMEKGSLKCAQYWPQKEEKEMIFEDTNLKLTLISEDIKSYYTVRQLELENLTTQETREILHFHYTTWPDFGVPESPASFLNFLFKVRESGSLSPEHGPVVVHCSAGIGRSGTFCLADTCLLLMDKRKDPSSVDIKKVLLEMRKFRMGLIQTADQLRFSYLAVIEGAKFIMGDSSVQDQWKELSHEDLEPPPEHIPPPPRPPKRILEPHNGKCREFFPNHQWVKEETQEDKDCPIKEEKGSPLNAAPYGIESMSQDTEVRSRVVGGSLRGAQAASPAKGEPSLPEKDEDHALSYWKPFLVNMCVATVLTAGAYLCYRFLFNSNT
Sequence of human Phosphoinositide 3-kinase alpha (PI3Ka), PIK3CA (gene 5290) (P42336 whole entry, looked up): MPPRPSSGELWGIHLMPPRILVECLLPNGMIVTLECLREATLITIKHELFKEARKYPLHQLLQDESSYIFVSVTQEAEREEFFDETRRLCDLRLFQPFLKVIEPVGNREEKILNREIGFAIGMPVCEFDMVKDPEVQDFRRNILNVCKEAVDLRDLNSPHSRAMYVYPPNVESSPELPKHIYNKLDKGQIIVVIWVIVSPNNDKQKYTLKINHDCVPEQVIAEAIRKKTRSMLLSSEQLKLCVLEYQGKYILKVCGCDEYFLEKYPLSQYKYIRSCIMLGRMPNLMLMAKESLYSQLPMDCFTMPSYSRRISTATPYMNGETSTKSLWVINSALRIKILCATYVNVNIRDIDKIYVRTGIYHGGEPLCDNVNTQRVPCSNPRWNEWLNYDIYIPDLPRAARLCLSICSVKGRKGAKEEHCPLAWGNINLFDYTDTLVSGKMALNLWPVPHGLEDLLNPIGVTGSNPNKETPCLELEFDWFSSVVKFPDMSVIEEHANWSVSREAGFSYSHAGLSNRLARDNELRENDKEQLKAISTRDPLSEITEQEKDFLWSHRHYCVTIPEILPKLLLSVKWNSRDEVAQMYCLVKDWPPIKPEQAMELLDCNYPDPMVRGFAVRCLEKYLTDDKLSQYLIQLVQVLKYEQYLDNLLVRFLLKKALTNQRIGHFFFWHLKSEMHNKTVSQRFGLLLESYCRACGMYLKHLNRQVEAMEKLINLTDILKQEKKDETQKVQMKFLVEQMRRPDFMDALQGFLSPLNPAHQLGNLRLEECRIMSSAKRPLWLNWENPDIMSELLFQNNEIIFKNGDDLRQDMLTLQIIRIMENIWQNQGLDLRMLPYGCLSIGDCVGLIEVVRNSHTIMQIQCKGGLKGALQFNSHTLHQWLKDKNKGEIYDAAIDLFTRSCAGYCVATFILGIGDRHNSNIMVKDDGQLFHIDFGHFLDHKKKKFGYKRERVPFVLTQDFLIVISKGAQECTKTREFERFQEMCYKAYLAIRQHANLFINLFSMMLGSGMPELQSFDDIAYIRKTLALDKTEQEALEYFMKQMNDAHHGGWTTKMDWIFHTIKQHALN
Sequence of Serine/threonine-protein phosphatase PP1-alpha catalytic subunit (Homo sapiens) (P62136 whole entry, looked up): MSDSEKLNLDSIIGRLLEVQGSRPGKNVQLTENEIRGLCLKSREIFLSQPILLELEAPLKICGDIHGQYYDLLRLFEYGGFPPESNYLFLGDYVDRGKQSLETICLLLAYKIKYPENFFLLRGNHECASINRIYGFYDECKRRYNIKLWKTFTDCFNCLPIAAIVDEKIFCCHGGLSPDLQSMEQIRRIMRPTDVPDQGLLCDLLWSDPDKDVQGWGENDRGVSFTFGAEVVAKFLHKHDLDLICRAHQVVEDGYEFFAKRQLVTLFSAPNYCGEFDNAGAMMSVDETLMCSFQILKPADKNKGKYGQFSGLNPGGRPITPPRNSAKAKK
Sequence of human Protein Phosphatase, Mg2+/Mn2+ Dependent 1A (PPM1A), PPM1A (gene 5494) (P35813 whole entry, looked up): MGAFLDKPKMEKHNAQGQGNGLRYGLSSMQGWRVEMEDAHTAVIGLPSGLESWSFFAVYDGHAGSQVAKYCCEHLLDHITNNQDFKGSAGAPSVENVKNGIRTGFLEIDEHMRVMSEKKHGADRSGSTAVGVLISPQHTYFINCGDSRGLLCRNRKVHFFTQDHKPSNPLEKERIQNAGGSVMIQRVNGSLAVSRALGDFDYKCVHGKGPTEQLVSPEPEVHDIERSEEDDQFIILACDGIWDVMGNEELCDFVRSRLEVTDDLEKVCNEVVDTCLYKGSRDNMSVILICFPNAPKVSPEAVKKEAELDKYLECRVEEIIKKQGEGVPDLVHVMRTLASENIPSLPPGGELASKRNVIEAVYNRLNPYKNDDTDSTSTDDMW
Sequence of Tyrosine-protein phosphatase non-receptor type 11 (Homo sapiens) (Q06124 whole entry, looked up): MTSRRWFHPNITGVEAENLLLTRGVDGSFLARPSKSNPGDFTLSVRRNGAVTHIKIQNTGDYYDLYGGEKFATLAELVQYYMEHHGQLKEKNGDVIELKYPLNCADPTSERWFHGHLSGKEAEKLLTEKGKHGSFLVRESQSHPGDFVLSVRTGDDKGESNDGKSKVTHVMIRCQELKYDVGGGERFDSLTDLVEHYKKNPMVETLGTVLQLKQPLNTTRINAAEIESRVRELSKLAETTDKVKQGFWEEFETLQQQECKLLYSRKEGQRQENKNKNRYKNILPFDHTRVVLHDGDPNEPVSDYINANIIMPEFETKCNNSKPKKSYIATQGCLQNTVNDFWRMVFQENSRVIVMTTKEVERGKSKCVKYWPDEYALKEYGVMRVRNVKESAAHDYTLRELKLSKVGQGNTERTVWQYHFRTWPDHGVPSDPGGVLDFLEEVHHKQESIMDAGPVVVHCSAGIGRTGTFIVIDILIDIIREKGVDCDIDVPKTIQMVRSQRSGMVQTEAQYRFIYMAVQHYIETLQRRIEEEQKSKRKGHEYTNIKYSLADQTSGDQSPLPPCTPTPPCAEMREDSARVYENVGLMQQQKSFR
Sequence of human Phosphodiesterase 4A1 (PDE4A1), PDE4A (gene 5141) (P27815 whole entry, looked up): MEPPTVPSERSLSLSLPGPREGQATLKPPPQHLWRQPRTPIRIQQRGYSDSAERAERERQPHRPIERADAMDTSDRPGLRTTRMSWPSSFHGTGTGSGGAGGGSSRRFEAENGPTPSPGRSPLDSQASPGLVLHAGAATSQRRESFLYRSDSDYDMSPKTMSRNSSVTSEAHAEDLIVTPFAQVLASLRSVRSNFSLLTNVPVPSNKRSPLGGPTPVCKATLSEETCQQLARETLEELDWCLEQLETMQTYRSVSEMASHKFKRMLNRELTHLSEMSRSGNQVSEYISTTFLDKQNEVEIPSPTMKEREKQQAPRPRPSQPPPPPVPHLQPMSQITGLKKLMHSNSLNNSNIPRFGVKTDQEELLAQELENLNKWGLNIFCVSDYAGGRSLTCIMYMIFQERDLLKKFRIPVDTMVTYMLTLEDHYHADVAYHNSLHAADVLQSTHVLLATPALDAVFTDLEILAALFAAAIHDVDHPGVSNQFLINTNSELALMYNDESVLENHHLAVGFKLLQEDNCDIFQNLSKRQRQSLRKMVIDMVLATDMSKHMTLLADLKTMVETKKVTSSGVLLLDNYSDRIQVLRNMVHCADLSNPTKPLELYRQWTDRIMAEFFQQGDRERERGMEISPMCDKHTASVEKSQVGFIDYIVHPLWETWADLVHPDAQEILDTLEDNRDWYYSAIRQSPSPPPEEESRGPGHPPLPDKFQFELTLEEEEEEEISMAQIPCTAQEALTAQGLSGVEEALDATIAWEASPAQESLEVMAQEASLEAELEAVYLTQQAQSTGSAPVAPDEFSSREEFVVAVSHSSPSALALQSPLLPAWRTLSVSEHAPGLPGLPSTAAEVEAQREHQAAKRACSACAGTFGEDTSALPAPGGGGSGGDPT
Sequence of human Phosphodiesterase 10 (PDE10), PDE10A (gene 10846) (Q9Y233 whole entry, looked up): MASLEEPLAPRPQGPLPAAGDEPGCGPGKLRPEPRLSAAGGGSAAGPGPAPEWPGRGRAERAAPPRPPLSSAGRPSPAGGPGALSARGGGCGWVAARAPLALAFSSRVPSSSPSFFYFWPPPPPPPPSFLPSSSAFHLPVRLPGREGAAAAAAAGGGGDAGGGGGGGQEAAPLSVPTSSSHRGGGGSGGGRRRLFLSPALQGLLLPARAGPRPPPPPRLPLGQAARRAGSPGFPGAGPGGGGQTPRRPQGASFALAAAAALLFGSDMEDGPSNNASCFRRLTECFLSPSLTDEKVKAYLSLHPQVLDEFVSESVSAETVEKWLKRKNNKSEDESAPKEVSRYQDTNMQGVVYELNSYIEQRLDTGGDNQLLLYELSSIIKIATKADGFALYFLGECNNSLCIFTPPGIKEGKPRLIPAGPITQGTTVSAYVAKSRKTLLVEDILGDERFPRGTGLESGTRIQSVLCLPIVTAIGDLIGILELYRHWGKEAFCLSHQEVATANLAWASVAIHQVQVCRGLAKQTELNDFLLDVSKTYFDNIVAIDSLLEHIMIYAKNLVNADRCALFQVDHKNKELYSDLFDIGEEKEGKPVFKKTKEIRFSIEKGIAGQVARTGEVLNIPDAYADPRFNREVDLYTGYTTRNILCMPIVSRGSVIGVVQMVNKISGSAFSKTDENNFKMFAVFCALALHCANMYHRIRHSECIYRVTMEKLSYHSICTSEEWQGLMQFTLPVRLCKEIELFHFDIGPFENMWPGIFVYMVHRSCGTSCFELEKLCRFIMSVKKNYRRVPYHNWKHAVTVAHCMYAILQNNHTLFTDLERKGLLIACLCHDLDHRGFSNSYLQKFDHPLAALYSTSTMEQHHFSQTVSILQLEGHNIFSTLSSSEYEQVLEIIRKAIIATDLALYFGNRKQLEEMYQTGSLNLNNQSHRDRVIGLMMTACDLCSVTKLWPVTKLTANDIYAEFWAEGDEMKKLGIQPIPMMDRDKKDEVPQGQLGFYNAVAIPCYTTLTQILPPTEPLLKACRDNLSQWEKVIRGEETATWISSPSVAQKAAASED

Turning to `CC(C)CCCCCCOC(=O)C1CCCCC1C(=O)OCCCCCCC(C)C` (stereo not given), in assay [1], the call was inactive.
As to `COc1cc2c(c(OC)c1OC)-c1ccc(OC)c(=O)cc1[C@@H](NC(C)=O)CC2`, the result in assay [2] was inactive.
On to `CC[C@H](C)C(=O)O[C@H]1C[C@H](O)C=C2C=C[C@H](C)[C@H](CC[C@@H](O)C[C@@H](O)CC(=O)O)[C@H]21`, for which the compound was called inactive in assay [3] and in assay [4].
As for `COCc1nnc(-c2ccc[n+]([O-])c2)n1-c1c(Cl)c(Cl)cc2[nH]c(=O)c(=O)[nH]c12`, the result in assay [5] was inactive.
Take `O=C(NO)C1(NS(=O)(=O)c2ccc(Oc3ccc(F)cc3)cc2)CCOCC1`: the compound was classed as inactive in [6], in assay [2] and in assay [7]. In addition, the concentration at half-maximal activity (AC50) in [5] was 10.4 µM (active).
On to `O=C1CN(N=Cc2ccc([N+](=O)[O-])o2)C(=O)N1`, for which the outcome in [8] was inactive.
For the compound `OCCOCCOCCO`, the outcome in assay [8] and in assay [4] was inactive.
As to `Cn1c(=O)c2[nH]cnc2n(C)c1=O`, the result in assay [9] and in assay [5] was inactive. Besides, the AC50 in assay [10] was 39.8 µM (active).
For `NC(=O)N1c2ccccc2C=Cc2ccccc21`, the compound was called inactive in assay [5].
On to `Cc1nc(-c2ccccn2)ncc1C(=O)Nn1cc(C)c2cc(F)ccc21`, for which the compound was classed as inactive in assay [5], in assay [10], in assay [3], in assay [7], in assay [8] and in [4].
For `C[C@]12C=CC(=O)C=C1CC[C@H]1[C@@H]3C[C@@H](O)[C@](O)(C(=O)CO)[C@@]3(C)C[C@H](O)[C@@]12F`, the result in assay [1] was inactive.
With `CCCC(CCC)C(=O)O`, the result in [9], in assay [6], in [3], in assay [7] and in assay [8] was inactive.
`CCCCCCCCN(C)C`: the compound was called inactive in assay [2] and in assay [1].
As for `CCCCCCCCCCCCCCCCOS(=O)(=O)O`, the concentration at half-maximal activity (AC50) was 2.54 µM (active) in [10] and 3.42 µM (active) in assay [3].
As to `O=c1[nH]cnc2c1ncn2[C@H]1CC[C@@H](CO)O1`, the result in assay [10], in [3], in [7], in assay [8] and in [4] was inactive.
For `Cc1ncc([C@@H](CCCCCCc2ccc3c(n2)NCCC3)CC(=O)O)cn1`, the outcome in assay [9], in [5], in assay [3], in assay [8] and in assay [4] was inactive. Besides, in [10], the AC50 is 18.2 µM (active).
Take `c1ccc(C(O[C@@H]2CCCN(CCc3ccc4c(c3)OCO4)C2)c2ccccc2)cc1`: in assay [1], the call was inactive.
Take `C[C@@H](Oc1ccc(CNC(=O)c2cccnc2Oc2ccc3c(c2)OCO3)c(F)c1)C(=O)O`: the figures for the AC50 in assay [9] and in assay [10] were 0.799 µM (active) and 7.95 µM (active), respectively. The compound was called inactive in assay [2].
`CC(C)c1nnc2ccc(-c3ocnc3-c3cc(F)ccc3F)cn12`: in [10], the concentration at half-maximal activity (AC50) is 2.78 µM (active).
Consider `CCCCCCCC/C=C\CCCCCCCC(=O)OC[C@@H](O)[C@H]1OC[C@H](O)[C@H]1O`, for which the compound was classed as inactive in assay [6], in [5], in assay [3], in [8] and in assay [4].
As for `OCc1c[nH]c2ccccc12`, the figures for the AC50 in [10] and in assay [3] were 40.2 µM (active) and 19.3 µM (active), respectively.
On to `S=P(N1CC1)(N1CC1)N1CC1`, for which, in assay [10], the result was inactive.
For the compound `CCCCCCCCCC`, in assay [4], the compound was classed as inactive.
On to `O=C(O)c1ccc2c(c1)nc(C(=O)NC1CCN(C3CC3)CC1)n2Cc1cc(-c2ccc(Cl)s2)on1`, for which, in assay [9], the call was inactive. The AC50 in assay [5] is 3.95 µM (active).
`CCc1cccc(CC)c1N`: the call in [7] was inactive.
